# Assays:
# Assay in all cases: DAPPL (digital affinity profiling via proximity ligation, sequencing); 10 mM Tris-HCl pH 7.5, 50 mM NaCl, 1 mM DTT, 4% glycerol, room temperature, 30 min; GST-TFs on glutathione beads, 16-mer random dsDNA library, 0.1% formaldehyde crosslink after washing; high values mean tight binding
# FEV = biological target: T1, FEV (Homo sapiens, UniProt Q99581 1-238); conditions: protein: recombinant; tags: N-terminal GST; dsDNA, one strand shown
# T1 sequence: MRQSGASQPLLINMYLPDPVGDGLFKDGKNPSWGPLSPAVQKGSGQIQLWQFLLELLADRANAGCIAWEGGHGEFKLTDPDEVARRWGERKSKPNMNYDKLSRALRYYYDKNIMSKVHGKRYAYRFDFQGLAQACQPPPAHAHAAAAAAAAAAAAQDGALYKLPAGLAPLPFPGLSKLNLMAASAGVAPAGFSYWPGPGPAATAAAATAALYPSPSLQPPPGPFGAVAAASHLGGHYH
# In short: (§1)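 Binding signal is defined as a hexamer's read frequency for one factor over its frequency for the tag-only sample. To obtain reads, GST-fused human transcription factors were expressed in yeast, captured on glutathione beads, barcoded with DNA and pooled with that sample. Pools met 200 nmole of a 16-mer random double-stranded DNA library in Tris/NaCl/DTT/glycerol buffer for 30 min at room temperature before washing, 0.1% formaldehyde crosslinking, proximity ligation (BsaI/T4 ligase, 1 h, 37 °C), PCR and Illumina NextSeq500 sequencing.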
# ETV5 = ETV5 (Homo sapiens, UniProt P41161 1-510); conditions: protein: recombinant; tags: N-terminal GST; dsDNA, one strand shown
# Sequence of ETV5 (P41161 whole entry): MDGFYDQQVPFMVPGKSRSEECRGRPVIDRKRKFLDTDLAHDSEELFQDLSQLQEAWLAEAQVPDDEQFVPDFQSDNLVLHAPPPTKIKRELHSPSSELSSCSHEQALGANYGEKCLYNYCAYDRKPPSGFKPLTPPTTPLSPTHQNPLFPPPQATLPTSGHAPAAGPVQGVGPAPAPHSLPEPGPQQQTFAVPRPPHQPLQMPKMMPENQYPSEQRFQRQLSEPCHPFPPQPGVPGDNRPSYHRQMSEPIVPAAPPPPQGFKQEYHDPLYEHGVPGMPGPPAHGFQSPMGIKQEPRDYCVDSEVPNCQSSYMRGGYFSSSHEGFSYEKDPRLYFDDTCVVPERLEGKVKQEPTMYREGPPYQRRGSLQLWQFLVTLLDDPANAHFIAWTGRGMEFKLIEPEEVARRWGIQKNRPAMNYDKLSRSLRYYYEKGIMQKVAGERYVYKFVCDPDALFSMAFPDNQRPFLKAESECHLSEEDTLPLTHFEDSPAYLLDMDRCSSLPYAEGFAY
# In short: as §1
# HSF1 = HSF1 (Homo sapiens, UniProt Q00613 1-529); conditions: protein: recombinant; tags: N-terminal GST; chain copies: 3; dsDNA, one strand shown
# Sequence of HSF1 (Q00613 whole entry): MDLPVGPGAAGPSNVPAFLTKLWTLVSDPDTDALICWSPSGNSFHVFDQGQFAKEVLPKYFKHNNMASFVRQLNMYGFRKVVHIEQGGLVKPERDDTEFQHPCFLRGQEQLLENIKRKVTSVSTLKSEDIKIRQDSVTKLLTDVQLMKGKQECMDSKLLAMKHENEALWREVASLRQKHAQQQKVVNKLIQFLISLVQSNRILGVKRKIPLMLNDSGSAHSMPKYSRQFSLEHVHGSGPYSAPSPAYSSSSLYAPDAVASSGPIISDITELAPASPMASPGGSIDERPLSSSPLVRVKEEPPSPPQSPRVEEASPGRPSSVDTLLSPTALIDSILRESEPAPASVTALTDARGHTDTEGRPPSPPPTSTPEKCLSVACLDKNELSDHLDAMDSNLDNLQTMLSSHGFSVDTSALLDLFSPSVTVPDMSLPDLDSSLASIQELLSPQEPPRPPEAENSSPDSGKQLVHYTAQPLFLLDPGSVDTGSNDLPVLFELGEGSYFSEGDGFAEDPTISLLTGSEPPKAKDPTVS
# In short: as §1
# SPIC = biological target: T2, SPIC (Homo sapiens, UniProt Q8N5J4 1-248); conditions: protein: recombinant; tags: N-terminal GST; dsDNA, one strand shown
# T2 sequence: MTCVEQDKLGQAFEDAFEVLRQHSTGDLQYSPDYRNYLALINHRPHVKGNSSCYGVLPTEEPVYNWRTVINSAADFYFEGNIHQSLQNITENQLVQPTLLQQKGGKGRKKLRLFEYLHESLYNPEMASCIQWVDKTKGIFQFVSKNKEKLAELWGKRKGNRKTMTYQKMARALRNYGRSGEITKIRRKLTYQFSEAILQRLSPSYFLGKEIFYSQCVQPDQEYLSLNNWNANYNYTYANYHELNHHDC
# In short: as §1
# ELF4 = ELF4 (Homo sapiens, UniProt Q99607 1-663); conditions: protein: recombinant; tags: N-terminal GST; dsDNA, one strand shown
# Sequence of ELF4 (Q99607 whole entry): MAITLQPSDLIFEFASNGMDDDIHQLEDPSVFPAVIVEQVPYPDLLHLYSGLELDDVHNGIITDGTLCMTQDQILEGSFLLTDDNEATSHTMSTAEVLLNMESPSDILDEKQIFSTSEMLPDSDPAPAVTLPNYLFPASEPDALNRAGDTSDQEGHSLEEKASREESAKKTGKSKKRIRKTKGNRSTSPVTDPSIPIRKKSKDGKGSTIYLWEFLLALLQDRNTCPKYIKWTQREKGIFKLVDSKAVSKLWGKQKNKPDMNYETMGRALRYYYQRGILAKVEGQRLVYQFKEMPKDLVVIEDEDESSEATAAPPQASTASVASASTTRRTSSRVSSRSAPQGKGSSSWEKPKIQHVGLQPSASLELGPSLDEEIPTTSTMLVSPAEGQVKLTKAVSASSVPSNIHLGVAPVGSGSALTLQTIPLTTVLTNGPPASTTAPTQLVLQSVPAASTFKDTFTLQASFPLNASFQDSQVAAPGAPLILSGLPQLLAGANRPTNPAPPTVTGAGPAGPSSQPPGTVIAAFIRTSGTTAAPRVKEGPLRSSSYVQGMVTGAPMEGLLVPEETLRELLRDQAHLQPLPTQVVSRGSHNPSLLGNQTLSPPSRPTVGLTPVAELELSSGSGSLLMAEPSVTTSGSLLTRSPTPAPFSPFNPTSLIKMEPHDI
# In short: as §1
# ELK4 = biological target: T3, ELK4 (Homo sapiens, UniProt P28324-2 1-405); conditions: protein: recombinant; tags: N-terminal GST; dsDNA, one strand shown
# T3 sequence: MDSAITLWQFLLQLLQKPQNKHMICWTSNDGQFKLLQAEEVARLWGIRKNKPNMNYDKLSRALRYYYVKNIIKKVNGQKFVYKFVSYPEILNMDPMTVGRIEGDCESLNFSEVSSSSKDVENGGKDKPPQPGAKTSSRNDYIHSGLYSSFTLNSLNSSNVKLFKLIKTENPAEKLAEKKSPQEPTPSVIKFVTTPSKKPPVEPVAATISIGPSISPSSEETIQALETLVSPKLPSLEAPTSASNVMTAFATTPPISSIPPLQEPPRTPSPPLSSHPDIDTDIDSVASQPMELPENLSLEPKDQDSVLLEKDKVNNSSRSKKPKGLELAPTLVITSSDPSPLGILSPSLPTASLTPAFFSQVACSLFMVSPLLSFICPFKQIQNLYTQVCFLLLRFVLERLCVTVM
# In short: as §1
# ETV2 = biological target: T4, ETV2 (Homo sapiens, UniProt O00321 1-342); conditions: protein: recombinant; tags: N-terminal GST; dsDNA, one strand shown
# T4 sequence: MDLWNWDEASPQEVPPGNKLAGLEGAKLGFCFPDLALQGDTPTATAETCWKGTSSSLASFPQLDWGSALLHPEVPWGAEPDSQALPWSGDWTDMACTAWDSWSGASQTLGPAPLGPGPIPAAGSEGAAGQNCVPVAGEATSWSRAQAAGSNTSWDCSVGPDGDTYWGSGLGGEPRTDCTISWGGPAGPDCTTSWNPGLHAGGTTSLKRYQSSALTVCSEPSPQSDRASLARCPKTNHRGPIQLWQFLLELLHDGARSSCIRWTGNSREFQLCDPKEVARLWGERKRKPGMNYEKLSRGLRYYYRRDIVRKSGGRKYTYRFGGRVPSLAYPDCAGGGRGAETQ
# In short: as §1
# ELF3 = biological target: T5, ELF3 (Homo sapiens, UniProt P78545 1-371); conditions: protein: recombinant; tags: N-terminal GST; dsDNA, one strand shown
# T5 sequence: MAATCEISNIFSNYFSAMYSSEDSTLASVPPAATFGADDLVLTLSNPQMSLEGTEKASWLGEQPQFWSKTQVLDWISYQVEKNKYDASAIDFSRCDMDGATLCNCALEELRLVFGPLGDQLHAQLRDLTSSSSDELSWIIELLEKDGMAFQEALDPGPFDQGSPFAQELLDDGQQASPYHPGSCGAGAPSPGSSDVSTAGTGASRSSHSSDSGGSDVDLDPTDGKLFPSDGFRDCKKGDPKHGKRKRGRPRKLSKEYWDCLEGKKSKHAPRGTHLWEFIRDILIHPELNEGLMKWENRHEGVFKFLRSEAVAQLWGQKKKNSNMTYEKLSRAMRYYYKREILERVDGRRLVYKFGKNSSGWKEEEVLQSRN
# In short: as §1
# CRX = CRX (Homo sapiens, UniProt O43186 1-299); conditions: protein: recombinant; tags: N-terminal GST; dsDNA, one strand shown
# Sequence of CRX (O43186 whole entry): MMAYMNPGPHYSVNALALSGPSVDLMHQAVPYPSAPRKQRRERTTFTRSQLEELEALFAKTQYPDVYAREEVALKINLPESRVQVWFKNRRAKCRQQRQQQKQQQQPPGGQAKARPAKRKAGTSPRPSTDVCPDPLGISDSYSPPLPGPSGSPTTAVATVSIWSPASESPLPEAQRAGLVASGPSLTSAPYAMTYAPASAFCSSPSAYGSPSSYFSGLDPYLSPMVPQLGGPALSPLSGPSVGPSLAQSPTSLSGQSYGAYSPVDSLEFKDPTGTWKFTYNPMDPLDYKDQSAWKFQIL
# In short: as §1
# ETV1 = ETV1 (Homo sapiens, UniProt P50549 1-477); conditions: protein: recombinant; tags: N-terminal GST; dsDNA, one strand shown
# Sequence of ETV1 (P50549 whole entry): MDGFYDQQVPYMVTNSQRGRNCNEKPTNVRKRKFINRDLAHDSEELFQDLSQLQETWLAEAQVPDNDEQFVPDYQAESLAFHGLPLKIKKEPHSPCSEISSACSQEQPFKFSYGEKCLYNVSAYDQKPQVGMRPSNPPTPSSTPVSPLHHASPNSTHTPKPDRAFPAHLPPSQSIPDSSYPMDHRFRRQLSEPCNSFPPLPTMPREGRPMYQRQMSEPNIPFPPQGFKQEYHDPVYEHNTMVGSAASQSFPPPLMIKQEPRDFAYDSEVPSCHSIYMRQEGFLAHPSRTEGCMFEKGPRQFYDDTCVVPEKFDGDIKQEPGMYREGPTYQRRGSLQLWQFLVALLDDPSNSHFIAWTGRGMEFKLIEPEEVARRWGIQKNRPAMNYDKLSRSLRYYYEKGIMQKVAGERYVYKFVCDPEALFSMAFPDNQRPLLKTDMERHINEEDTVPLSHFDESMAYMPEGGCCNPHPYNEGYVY
# In short: as §1
sequence,measurement,setting,value
TACTTC,binding signal,FEV,"4.27 fold enrichment (6-mer frequency, TF over GST control)"
same,binding signal,ETV5,"3.65 fold enrichment (6-mer frequency, TF over GST control)"
same,binding signal,HSF1,"1.43 fold enrichment (6-mer frequency, TF over GST control)"
same,binding signal,SPIC,"3.27 fold enrichment (6-mer frequency, TF over GST control)"
same,binding signal,ELF4,"3.17 fold enrichment (6-mer frequency, TF over GST control)"
same,binding signal,ELK4,"3.03 fold enrichment (6-mer frequency, TF over GST control)"
same,binding signal,ETV2,"3.6 fold enrichment (6-mer frequency, TF over GST control)"
same,binding signal,ELF3,"3.4 fold enrichment (6-mer frequency, TF over GST control)"
same,binding signal,CRX,"1.48 fold enrichment (6-mer frequency, TF over GST control)"
same,binding signal,ETV1,"3.6 fold enrichment (6-mer frequency, TF over GST control)"

# From PMC7862700, “An all-to-all approach to the identification of sequence-specific readers for epigenetic DNA modifications on cytosine”
